SMILES strings stand for the structures. Records with an inconclusive call do not appear. Values without a mark were called inactive. Calls of active or inactive are those of the source. Calls follow the shape of the dose curve; as a rule, active = well fitted curve in the direction sought with a large enough effect; inconclusive = small, poorly fitted or top-dose-only effect, or another doubt; inactive = no such curve, though single readings can be large; an effect the other way counts as inactive or inconclusive.

In assay [1] the target is Rap guanine nucleotide exchange factor 3 (Homo sapiens) (UniProt O95398). The assay is described as follows: Confirmatory qHTS for agonist of cAMP-regulated guanine nucleotide exchange factor 3 (EPAC1) (AID 1645881).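 Also: EPAC1 catalysed release of BODIPY-GDP from Rap1B seen as fluorescence loss; 100% = effect of cAMP agonist control; nearly all actives have a fitted effect of over 75% in size.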
The target of assay [2] is Rap guanine nucleotide exchange factor 4 (Homo sapiens) (UniProt Q8WZA2). The experiment in a line: Confirmatory qHTS for agonist of cAMP-regulated guanine nucleotide exchange factor 4 (EPAC2) (AID 1645884).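 Also: nucleotide exchange releases bodipy-GDP from Rap1 and this lowers its fluorescence; % is scaled to controls: 0 for no effect and ±100 for the full control effect; nearly all actives have a fitted effect of over 65% in size.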
Assay [3] has the same target. The experiment in a line: Confirmatory qHTS for antagonist of cAMP-regulated guanine nucleotide exchange factor 4 (EPAC2) (AID 1645885). Also: nearly all actives have a fitted effect of over 25% in size. Also: potency is read from the fitted curve at half-maximal effect. As to activity change, negative = inhibition: % is scaled to controls: 0 for no effect and ±100 for the full control effect.
Assay [4] has as its target Rap guanine nucleotide exchange factor 3 (Homo sapiens) (UniProt O95398). The experiment in a line: Counterscreen qHTS for antagonist of cAMP-regulated guanine nucleotide exchange factor 3 (EPAC1) (AID 1645888).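 Also: fluorescence loss as bound BODIPY-GDP is released from Rap1B; % of control where 0% means no effect.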 An outline of the steps: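 Rap1B–BODIPY-GDP (250 nM) with 50 uM GDP; compounds pin-transferred to 9.74 nM–152 uM final (activator) or from 7.32 nM upwards (inhibitor). Fluorescence Ex/Em 480/540 nm read at 5 and 30 min, then after adding cAMP or buffer, at room temperature.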

Chain of Rap guanine nucleotide exchange factor 3 (Homo sapiens) (O95398 whole entry, looked up): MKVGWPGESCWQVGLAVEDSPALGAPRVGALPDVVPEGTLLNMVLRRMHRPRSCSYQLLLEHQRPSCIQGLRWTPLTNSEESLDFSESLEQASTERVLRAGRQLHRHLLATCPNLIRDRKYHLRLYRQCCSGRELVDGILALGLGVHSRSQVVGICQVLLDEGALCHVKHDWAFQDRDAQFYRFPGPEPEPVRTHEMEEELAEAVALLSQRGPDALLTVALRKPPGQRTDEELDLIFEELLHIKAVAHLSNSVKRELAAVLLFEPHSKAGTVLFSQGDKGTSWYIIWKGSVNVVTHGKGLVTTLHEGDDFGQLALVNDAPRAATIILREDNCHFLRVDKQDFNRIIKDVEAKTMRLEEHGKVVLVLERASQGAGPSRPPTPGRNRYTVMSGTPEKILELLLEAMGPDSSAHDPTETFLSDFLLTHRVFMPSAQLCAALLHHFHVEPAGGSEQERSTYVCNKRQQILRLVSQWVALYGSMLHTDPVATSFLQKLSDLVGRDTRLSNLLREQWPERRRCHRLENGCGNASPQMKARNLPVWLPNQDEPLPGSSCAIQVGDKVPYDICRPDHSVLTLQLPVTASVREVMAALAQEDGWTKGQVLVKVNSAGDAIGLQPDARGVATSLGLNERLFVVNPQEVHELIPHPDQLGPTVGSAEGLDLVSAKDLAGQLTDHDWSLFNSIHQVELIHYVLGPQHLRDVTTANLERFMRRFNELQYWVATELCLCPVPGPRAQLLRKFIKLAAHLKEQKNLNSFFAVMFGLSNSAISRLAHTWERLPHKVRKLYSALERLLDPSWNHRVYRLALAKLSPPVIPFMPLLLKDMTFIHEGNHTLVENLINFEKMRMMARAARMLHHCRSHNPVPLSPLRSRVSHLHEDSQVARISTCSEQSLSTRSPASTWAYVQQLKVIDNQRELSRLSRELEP
Chain of Rap guanine nucleotide exchange factor 4 (Homo sapiens) (Q8WZA2 whole entry, looked up): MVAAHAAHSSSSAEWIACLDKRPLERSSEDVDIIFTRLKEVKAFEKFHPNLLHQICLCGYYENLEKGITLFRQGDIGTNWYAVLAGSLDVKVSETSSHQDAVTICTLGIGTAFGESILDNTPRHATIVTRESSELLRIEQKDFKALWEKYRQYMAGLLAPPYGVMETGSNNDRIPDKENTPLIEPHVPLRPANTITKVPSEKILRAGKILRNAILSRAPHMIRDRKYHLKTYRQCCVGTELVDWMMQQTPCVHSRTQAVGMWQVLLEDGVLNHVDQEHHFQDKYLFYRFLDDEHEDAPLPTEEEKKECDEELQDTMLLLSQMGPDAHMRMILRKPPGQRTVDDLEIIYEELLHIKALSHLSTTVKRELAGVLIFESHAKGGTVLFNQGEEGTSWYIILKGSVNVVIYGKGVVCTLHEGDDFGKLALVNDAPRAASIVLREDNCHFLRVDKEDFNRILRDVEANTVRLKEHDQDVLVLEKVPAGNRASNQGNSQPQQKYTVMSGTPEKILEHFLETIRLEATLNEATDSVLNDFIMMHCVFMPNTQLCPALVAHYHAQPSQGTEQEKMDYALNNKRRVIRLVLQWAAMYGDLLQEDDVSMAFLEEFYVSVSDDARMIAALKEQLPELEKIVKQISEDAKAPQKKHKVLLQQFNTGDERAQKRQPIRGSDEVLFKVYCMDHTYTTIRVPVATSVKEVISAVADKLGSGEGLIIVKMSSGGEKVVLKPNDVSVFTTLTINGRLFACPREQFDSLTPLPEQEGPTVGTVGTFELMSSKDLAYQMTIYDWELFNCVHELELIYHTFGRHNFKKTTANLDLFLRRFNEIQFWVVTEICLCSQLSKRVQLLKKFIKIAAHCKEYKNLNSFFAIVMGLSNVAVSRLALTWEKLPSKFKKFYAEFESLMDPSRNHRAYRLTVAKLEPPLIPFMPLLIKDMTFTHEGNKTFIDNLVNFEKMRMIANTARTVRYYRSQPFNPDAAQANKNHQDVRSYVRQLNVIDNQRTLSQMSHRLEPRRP

As to `Cc1csc(NC(=O)CSc2sc3c(O)cc(=O)[nH]c3c2C#N)n1`, the Potency entry in assay [1], in assay [2], in assay [3] and in assay [4] was “inactive” throughout.
Turning to `O=c1[nH][nH]c(-c2ccccc2O)c1C(C[N+](=O)[O-])c1ccc(Br)cc1` (stereo not drawn), the Potency result in assay [1], in assay [2], in assay [3] and in assay [4] was “inactive” throughout.
Turning to `Cc1cccc(N2CCN(C(=O)c3[nH]c(C(F)(F)F)nc3-c3ccccc3)CC2)c1C`, the Potency result in assay [1], in assay [2], in assay [3] and in assay [4] was “inactive” throughout.
Regarding `COc1ccc(NC(=O)CSc2sc3c(O)cc(=O)[nH]c3c2C#N)c(OC)c1`, the Potency result in assay [1] and in assay [3] was “inactive” in each case. Further, in assay [2], the activation is 3.92% [at 17.1 µM, percent relative to cAMP agonist control]. The activity change, negative = inhibition in assay [4] is -13.9% [at 30.8 µM].
Consider `O=C(Nc1ccc(S(=O)(=O)Nc2nccs2)cc1)c1cc(-c2ccccn2)nc2ccccc12`, for which the Potency entry in assay [1] and in assay [3] was “inactive” in each case. In assay [2], the activation was 4.2% [at 17.1 µM, percent relative to cAMP agonist control]. Further, in assay [4], the activity change, negative = inhibition is -7.32% [at 30.8 µM].
As to `CCCCc1ccc(NS(=O)(=O)c2cc3c4c(c2)CC(=O)N4CCC3)cc1`, the Potency entry in assay [1], in assay [2], in assay [3] and in assay [4] was “inactive” throughout.
Turning to `CCCn1cc(SCC(=O)NCc2ccc3c(c2)OCO3)c2ccccc21`, the Potency result in assay [1] and in assay [3] was “inactive” throughout. Moreover, the activation in assay [2] was 0% [at 17.1 µM, percent relative to cAMP agonist control]. In assay [4], the activity change, negative = inhibition was -3.41% [at 30.8 µM].
Turning to `CCN1CCc2c(sc(NC(=O)c3cc4ccccc4cc3OC)c2C(N)=O)C1`, the Potency result in assay [1] and in assay [3] was “inactive” throughout. Further, the activation in assay [2] is 8.91% [at 17.1 µM, percent relative to cAMP agonist control]. The activity change, negative = inhibition in assay [4] was -3.83% [at 30.8 µM].
For the compound `COc1ccc(NC(=O)c2ccco2)cc1NC(=O)C(C)Oc1ccc(Cl)cc1Cl` (stereo not drawn), the Potency result in assay [1], in assay [2], in assay [3] and in assay [4] was “inactive” throughout.
As for `CCOC(=O)C1CCN(c2c(C(=O)c3ccc(C)cc3)cnc3ccc(F)cc23)CC1`, the Potency entry in assay [1], in assay [2], in assay [3] and in assay [4] was “inactive” each time.
Turning to `O=C(CC(c1ccccc1)c1cc(Cl)ccc1O)N1CCCC1` (stereo not drawn), the Potency result in assay [1], in assay [2], in assay [3] and in assay [4] was “inactive” each time.
In the case of `CCOCc1nnc(NC(=O)C2c3ccccc3Oc3ccccc32)s1`, the Potency result in assay [1], in assay [2] and in assay [4] was “inactive” in each case. Further, the Potency in assay [3] was 67.5 µM (active).
As to `N#CCC(=O)N/N=C/c1coc2ccccc2c1=O`, the Potency result in assay [1], in assay [2], in assay [3] and in assay [4] was “inactive” in each case.
As for `Cc1ccc(C)c(N2CCN(C(=O)c3ccc4c(=O)n5c(nc4c3)CCCCC5)CC2)c1`, the Potency entry in assay [1] and in assay [3] was “inactive” in each case. In addition, the activation in assay [2] is 5.24% [at 17.1 µM, percent relative to cAMP agonist control]. In addition, the activity change, negative = inhibition in assay [4] was -18% [at 30.8 µM].
On to `O=c1nc(/C=C/c2cccn2-c2ccc([N+](=O)[O-])cc2)cc(C(F)(F)F)[nH]1`, for which the Potency entry in assay [1], in assay [2], in assay [3] and in assay [4] was “inactive” each time.
Regarding `ON=C(c1ccccc1)c1ccc2c3c(cccc13)CC2`, the Potency result in assay [1], in assay [2], in assay [3] and in assay [4] was “inactive” in each case.
Consider `NC(=O)[C@H]1CC2(CC(c3cccc(NC(=O)[C@H]4CCC(=O)N4)c3)=NO2)CN1C(=O)c1ccccc1` (stereo partly drawn), for which the Potency result in assay [1], in assay [2], in assay [3] and in assay [4] was “inactive” in each case.
Take `COc1ccc(OC)c(C(=O)c2coc3cc(Br)c(O)c(Br)c23)c1`: the Potency result in assay [1], in assay [2], in assay [3] and in assay [4] was “inactive” in each case.
As for `COc1ccc(C(CC(=O)c2ccc(C)cc2)C(C#N)C#N)cc1OC` (stereo not drawn), the Potency entry in assay [1], in assay [2], in assay [3] and in assay [4] was “inactive” each time.
In the case of `CC1=NN(c2ccccc2)C(=O)C1C(=O)c1cc([N+](=O)[O-])cc([N+](=O)[O-])c1` (stereo not drawn), the Potency result in assay [1], in assay [2], in assay [3] and in assay [4] was “inactive” throughout.
In the case of `C[C@H]1CN([C@@H](C)CO)S(=O)(=O)c2ccc(Br)cc2O[C@@H]1CN(C)Cc1cccc(F)c1`, the Potency entry in assay [1] and in assay [3] was “inactive” in each case. Moreover, in assay [2], the activation is 15% [at 17.1 µM, percent relative to cAMP agonist control]. For the same compound, the activity change, negative = inhibition in assay [4] is -8.18% [at 30.8 µM].
`CCOC(=O)c1c(NC(=O)CSc2nnnn2-c2ccccc2OCC)sc2c1CC(C)(C)NC2(C)C`: the Potency result in assay [1] and in assay [3] was “inactive” throughout. For the same compound, the activation in assay [2] was 5.6% [at 17.1 µM, percent relative to cAMP agonist control]. The activity change, negative = inhibition in assay [4] is -5.37% [at 30.8 µM].
`Cc1ccc(-c2cc(C(=O)Nc3ccc(S(=O)(=O)Nc4onc(C)c4C)cc3)c3ccccc3n2)cc1`: the Potency entry in assay [1] and in assay [3] was “inactive” each time. In assay [2], the activation was 6.25% [at 17.1 µM, percent relative to cAMP agonist control]. Besides, in assay [4], the activity change, negative = inhibition was 1.26% [at 30.8 µM].
Regarding `O=C(N/N=C/c1coc2ccc(Cl)cc2c1=O)c1cc(O)cc(O)c1`, the Potency entry in assay [1], in assay [2], in assay [3] and in assay [4] was “inactive” throughout.
For the compound `CCCCN1CC(c2nc3ccccc3n2CCCCOc2cc(C)ccc2C)CC1=O` (stereo not drawn), the Potency result in assay [1], in assay [2], in assay [3] and in assay [4] was “inactive” in each case.
Take `O=C(O)c1ccc(/C=N/NC(=O)c2cc(-c3ccc4c5c(cccc35)CC4)n[nH]2)cc1`: the Potency result in assay [1], in assay [2], in assay [3] and in assay [4] was “inactive” throughout.
With `Cc1ccccc1NC(=O)c1sc2nc(-c3cc4ccccc4oc3=O)[nH]c(=O)c2c1C`, the Potency entry in assay [1], in assay [2] and in assay [4] was “inactive” in each case. The outcome in assay [3] is “inactive; activator; fitted 0.8492 uM [at 12.7 µM]”.

The values are drawn from PubChem BioAssay (NCATS).
